Sampled rows, rich in hits. Any-hit rate of the full collection: about 21%.
Pf growth 48h = P. falciparum growth inhibition at 48 hours (one generation); Potency, µM (highest dose often 28.7 µM), inactives show top-dose activity change, negative = inhibition, hits mostly inhibitors; 5.9% of 310,000 active; AID 504832; P. falciparum luciferase growth in erythrocytes, 48 h; note: potency is the fitted concentration of half-maximal effect; % is set by controls: 0 for no effect and ±100 for the full control effect
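Erythrocytes infected with P. falciparum carrying an integrated firefly luciferase reporter (2% hematocrit, 0.1% parasitemia final) were exposed to compounds in RPMI 1640 with 0.5% Albumax at 37 C, 5% CO2. Growth inhibition was scored as reduced luminescence.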
Shiga inhibitor = inhibitors of Shiga toxin in Vero cells; Vero cells, Shiga toxin protein synthesis inhibition reporter; inhibition, % at 38.7 µM; 9.2% of 290,000 active; in the data active = inhibition mostly above about 28%, no sharp cut-off; inactive = mostly below about 43%; note: 0% is about no effect
Pf growth 96h = P. falciparum growth inhibition at 96 hours | P. falciparum luciferase reporter growth, 96 h | Potency, µM (top dose mostly 28.7 µM), for inactives: at the top dose activity change, negative = inhibition, most hits filed as inhibitors | 6.9% of 320,000 active | AID 504834; note: potency is the fitted concentration of half-maximal effect; % is set by controls: 0 for no effect and ±100 for the full control effect
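P. falciparum expressing integrated firefly luciferase, in erythrocytes at 2% hematocrit, 0.05% parasitemia, incubated with compounds 96 h at 37 C, 5% CO2. Growth inhibition read as loss of luminescence; two-generation exposure targets delayed-death apicoplast inhibitors.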
Cycloheximide cs = affects cycloheximide protein synthesis inhibition readout, counter-screen. cell reporter, cycloheximide protein synthesis inhibition counterscreen. max response, %. 12% of 300,000 active; in the data active = max response mostly above about 13%, no sharp cut-off; inactive = mostly below about 14%; note: read at 38.3 µM for the half of the compounds with a filed dose; 0% is about no effect
NS1 function inh = inhibitors of influenza NS1 protein function | Potency, µM (titrated, usually from 46.1 µM), for the others: at the highest dose activity, positive = more growth | 0.4% of 270,000 active | AID 2326; calls by dose curve; note: potency is the fitted concentration of half-maximal effect; actives are rising curves; nearly all actives have a fitted effect of over 50% in size
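In this qHTS, NS1 from influenza A is expressed in budding yeast, where it slows growth. Cells are switched from glucose to 2% galactose medium (pH 6.0, -URA), treated with compound, and growth recovery is read at OD600.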
Starred values were filed as active, the others as inactive; ? = inconclusive; / = no result shown; [ ] = remark or other dose. Unless noted, calls come from the whole dose curve; as a rule, active = well fitted inhibition curve with a large enough effect; inconclusive = small, poorly fitted or top-dose-only effect, or another doubt; inactive = no such curve, though single readings can be large or run the other way.

SMILES	Pf growth 48h	Shiga inhibitor	Pf growth 96h	Cycloheximide cs	NS1 function inh
O=C(N/N=C/C=C\c1ccco1)c1cccs1	-2%	82*	9%	29*	/
CC(OC(=O)c1ccc(NS(=O)(=O)c2ccc3[nH]c(=O)[nH]c3c2)cc1)C(N)=O (stereo not given)	16%	-9	36%	-2	2%
O=C(c1ccc(CSc2nc3ccncc3[nH]2)cc1)N1CCN(c2cccc(Cl)c2)CC1	?	12	?	-4	-6%
CCCC(=O)Nc1ccccc1-c1nnc(SCC)[nH]c1=O	-9%	-3	6%	-2	-1%
CCC(C)c1ccc(NC(=O)C2=CC=CN3CCS(=O)(=O)N=C23)cc1 (stereo not given)	136%	/	185%	/	/
O=C(c1ccc2c(=O)n3c(nc2c1)CCCCC3)N1CCN(c2ccccc2F)CC1	7%	-3	?	1	-18%
CCCCN(CCCC)CP(=O)(c1ccccc1)c1ccccc1	/	-13	49%	-4	-11%
COc1ccc(NC(=O)COC(=O)c2ccc(S(=O)(=O)N(C)c3ccccc3OC)cc2)c(OC)c1	-10%	-12	1%	-3	7%
NS(=O)(=O)c1cc(C(=O)OCC(=O)N2CCOCC2)ccc1Cl	39%	5	17%	3	12%
Cc1cccc(N(CC(=O)NCC2CCCO2)C(=O)CCC(=O)Nc2nccs2)c1 (stereo not given)	-3%	-4	-5%	-5	1%
CC(C)CC(N)C(=O)OCc1ccc([N+](=O)[O-])cc1 (stereo not given)	15%	-14	2%	-3	-1%
COC(=O)CN(C#N)c1nc(NC(C)C)nc(NC(C)C)n1	-19%	-3	34%	-1	/
Cc1nn(-c2ccccn2)c2c1C(c1ccccn1)C1=C(CCCC1=O)N2 (stereo not given)	/	14	?	-5	-3%
CCCNC(=O)c1[nH]c(C)c(C(=O)OCC)c1C	26%	-2	43%	10	-1%
CCOC(=O)CNC(=O)Cc1ccc(OC)cc1	3%	20	7%	13*	1%
CN(C)N=C1c2cc(S(=O)(=O)N(C)C)ccc2-c2ccc(S(=O)(=O)N(C)C)cc21	13µM*	4	12µM*	-3	-16%
CCCNC(=O)Nc1ccsc1C(=O)OC	-5%	31	6%	-2	/
CCOc1cc(C(C(=O)NCC2CCCO2)N(C(=O)Cn2nnc3ccccc32)c2ccccc2C(C)=O)ccc1O (stereo not given)	?	-12	?	-2	-6%
COc1cccc(OC)c1OC(=O)/C=C/c1ccc(C)o1	-1%	-3	2%	-5	-12%
COc1ccccc1C(=O)NC(=O)COC(=O)C1CC2CCCC(C1)C2=O (stereo not given)	4%	12	-21%	-3	-2%
CSc1nnc(-c2cccc(C)c2)n1N	18%	-20	/	4	-4%
CC(=O)Nc1ccc(S(=O)(=O)Nc2cccc(-c3nc4cc(C)ccc4o3)c2)cc1	/	/	/	/	-34%
N#Cc1c(NC(=O)C2C3C=CC(C3)C2C(=O)O)sc2c1CCCCC2 (stereo not given)	0%	33	20%	16	-33%
Cc1ccc(-n2ncc3c2CC(C)(C)CC3NC(=O)CCc2c(C)noc2C)cc1 (stereo not given)	-20%	-6	?	3	-17%
CCOc1ccc(OCC)c(NC(=O)c2ccc(CNc3c(N4CCCC4)c(=O)c3=O)cc2)c1	12µM*	-11	?	-5	-2%
SMILES	Pf growth 48h	Shiga inhibitor	Pf growth 96h	Cycloheximide cs	NS1 function inh
O=C(NCCN1CCOCC1)c1cc(-c2cccs2)on1	62%	57*	9.3µM*	20*	3%
O=C(CC(c1cccs1)S(=O)(=O)c1ccccc1)c1ccc(F)cc1 (stereo not given)	6%	33*	13%	52*	0%
COc1cccc(NC(=O)c2ccc(NC(=O)C(C)(C)C)cc2)c1	192%	56*	31%	54*	-3%
CC(NC(=O)CCNC(=O)c1ccco1)c1ccc(F)cc1 (stereo not given)	-6%	-11	56%	1	9%
COc1ccc(-c2cc(-n3c(C(F)(F)F)nc4ccccc43)n(CCC#N)n2)cc1	13µM*	13	/	6	-1%
COc1ccccc1N1CCN(C(=S)Nc2ccc(F)cc2)CC1	2%	45*	?	34*	2%
CC(=O)NC(=O)NC1OC(=O)C(Cl)=C1Cl (stereo not given)	?	19	34%	3	9%
Cc1cc(C)n2ncc(-c3cccc(Br)c3)c2n1	20%	55*	?	65*	-10%
Oc1ccccc1C1=NCCNC(C(F)(F)C(F)F)=C1	5%	-11	/	-3	3%
CCOc1ccccc1NC(=O)/C(C#N)=C/c1cccnc1	-23%	12	13µM*	-2	-4%
COCC(C)n1c(C)cc(C(=O)COC(=O)c2nc3nc(C)cc(C)n3n2)c1C (stereo not given)	-6%	-10	/	2	4%
CCCc1ccc(C(C)NC(=S)NCc2ccc(F)cc2)cc1 (stereo not given)	?	6	12µM*	8	-5%
Cc1ccc(/C(O)=C2/C(=O)C(=O)N(CCCn3ccnc3)C2c2cccnc2)cc1 (stereo not given)	/	/	/	/	9%
COc1ccc(-c2nc(CS(=O)CC(=O)NCCC3=CCCCC3)c(C)o2)cc1 (stereo not given)	/	81	?	31*	-42%
Cc1ccc(C2=NNC(=Nc3ccc(F)cc3)SC2)cc1	?	84*	?	26*	/
NC(=S)N/N=C/c1c(O)c(Br)cc2oc3c(c12)CCCC3	3.3µM*	-8	?	1	3%
CCN(CC)S(=O)(=O)c1ccc(N2CCCCC2)c(NC(=O)/C=C/c2cc(OC)c(OC)c(OC)c2)c1	?	-4	10µM*	-1	?
C=CCOC(=O)C(C#N)c1nc2ccccc2nc1N1CCN(c2ccccc2OCC)CC1 (stereo not given)	9.3µM*	-10	9.3µM*	-8	9%
CCn1c(SCc2ccc(C)cc2)nnc1C1CCN(S(=O)(=O)c2ccc(OC)cc2)CC1	12µM*	-14	4.1µM*	-3	10%
O=c1c2ccccc2nc(-c2ccc(F)cc2)n1NCc1ccccc1O	-5%	10	0%	-4	/
COc1ccc(C(=O)N/N=C(\C)CC(=O)Nc2ccc(N(C)C)cc2)c(OC)c1	-25%	/	?	19	-16%
COc1ccc(C(=O)NCCS(=O)(=O)N2CCCCCC2)cc1	-1%	/	4%	/	/
O=C(Nc1ccc(F)cc1)C1CCC(CNc2c(N3CCCCC3)c(=O)c2=O)CC1 (stereo not given)	12µM*	-8	?	-1	6%
COc1ccc(OCc2nnc(SCC(=O)N3CCCCC3)o2)cc1	4%	-7	12µM*	0	-12%
Cc1ccc(/C(N)=N/OC(=O)Cc2ccccc2)cc1	103%	54*	6%	53*	1%
SMILES	Pf growth 48h	Shiga inhibitor	Pf growth 96h	Cycloheximide cs	NS1 function inh
O=C(N=C1N=C2C=CC(Br)=CN2Cc2ccccc21)c1ccc([N+](=O)[O-])cc1[N+](=O)[O-]	?	61*	-100%	40*	-2%
NC(=O)C1CN(C(=O)c2cccc(S(=O)(=O)N3CCc4ccccc43)c2)c2ccccc2O1 (stereo not given)	8.3µM*	/	?	/	/
COc1ccc(C(=O)c2nccc3ccccc23)cc1	20%	48	30%	37*	/
Cc1ccc(S(=O)(=O)N2CCCN(C(=O)c3cc4ccccc4[nH]3)CC2)cc1	?	81*	12µM*	54*	-11%
NC(=O)C1=C[C@H](c2ccc(C(F)(F)F)cc2)C[C@H](OCCCCO)O1	2%	12	-2%	13	-2%
CCCCOc1c(Cl)cc(C(=O)N2CCN(CC(=O)N3CCCC3)CC2)cc1OCC	12µM*	/	?	/	/
Cc1cccc2sc(NC(=O)c3cc(S(=O)(=O)N(C)C)ccc3N3CCCC3)nc12	?	-8	?	1	3%

High-throughput results as filed in PubChem.
